According to PubChem BioAssay (NCI):
Compounds without any hit were thinned out: in the full panel of roughly 83,000, 20% have a hit.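 Each cell line was grown in a 96-well plate and treated with one concentration of compound for 48 hours. Values below 10 were considered active.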 Values without a mark were called inactive. Calls of active or inactive are those of the source.

Tests used:
Assay in all cases: NCI-60 one-dose screen, 48 h (100 = growth as untreated, 0 = no growth, -100 = all killed)
Settings in all cases: 10 µM unless noted
HCT-15 colon = test system: HCT-15 colon
SNB-75 CNS = test system: SNB-75 CNS
SNB-19 CNS = test system: SNB-19 CNS
U251 CNS = test system: U251 CNS
PC-3 prostate = test system: PC-3 prostate
SK-MEL-5 melanoma = test system: SK-MEL-5 melanoma
UACC-62 melanoma = test system: UACC-62 melanoma
LOX IMVI melanoma = test system: LOX IMVI melanoma
SK-MEL-28 melanoma = test system: SK-MEL-28 melanoma
SK-MEL-2 melanoma = test system: SK-MEL-2 melanoma
EKVX NSCLC = test system: EKVX NSCLC
SN12C renal = test system: SN12C renal
UO-31 renal = test system: UO-31 renal
TK-10 renal = test system: TK-10 renal
ACHN renal = test system: ACHN renal
CAKI-1 renal = test system: CAKI-1 renal
A498 renal = test system: A498 renal
CCRF-CEM leukemia = test system: CCRF-CEM leukemia
MOLT-4 leukemia = test system: MOLT-4 leukemia

| Compound | growth (HCT-15 colon) | growth (SNB-75 CNS) | growth (SNB-19 CNS) | growth (U251 CNS) | growth (PC-3 prostate) | growth (SK-MEL-5 melanoma) | growth (UACC-62 melanoma) | growth (LOX IMVI melanoma) | growth (SK-MEL-28 melanoma) | growth (SK-MEL-2 melanoma) | growth (EKVX NSCLC) | growth (SN12C renal) | growth (UO-31 renal) | growth (TK-10 renal) | growth (ACHN renal) | growth (CAKI-1 renal) | growth (A498 renal) | growth (CCRF-CEM leukemia) | growth (MOLT-4 leukemia) |
| --- | --- | --- | --- | --- | --- | --- | --- | --- | --- | --- | --- | --- | --- | --- | --- | --- | --- | --- | --- |
| CN1CCN(c2ccc3nc(-c4cc(C(C)(C)C)c(O)c(C(C)(C)C)c4)[nH]c3c2)CC1 | -35.3% (active) | 58.8% | 73.6% | 16.5% | 58.7% | 74.9% | 63.5% | -37.3% (active) | 57% | 82.5% | 86.4% | 88.2% | 61.3% | 90.5% | 87.3% | 68.6% | 90.5% | 14.5% | 39.6% |
| CN1CCN(C(=O)[C@]2(C)CC[C@]3(C)CC[C@]4(C)C(=CC(=O)[C@@H]5[C@@]6(C)CCC(=O)NC(C)(C)[C@@H]6CC[C@]54C)[C@@H]3C2)CC1 | 94.6% | 73.7% | 97.8% | 86.7% | 88.8% | 88.8% | 97.3% | 84.6% | 101% | 100% | 93.9% | 90.4% | 71.8% | 105% | 108% | 95.8% | 102% | 93.2% | 85.6% |
| C[C@H]1[C@H](C)CC[C@]2(CO)CC[C@]3(C)C(=CC[C@@H]4[C@@]5(C)Cc6c([nH]c7ccccc67)C(C)(C)[C@@H]5CC[C@]43C)[C@H]12 | 100% | 87.6% | 80.8% | 72.4% | 68.5% | 97.5% | 81.4% | 79.1% | 79.6% | – | – | 55.6% | 74.3% | 86.3% | 60.8% | 73.2% | – | – | 67% |
| C[C@]12C[C@H]1CC[C@]1(C)[C@@H]2CC[C@@]23C[C@H](CC[C@H]21)[C@@](O)(CO)C3 | 88.6% | 105% | 95.4% | 103% | 88.9% | 97.7% | 76.2% | 93.6% | 105% | 104% | 74.8% | 92% | 84% | 100% | 107% | 85.9% | 92.9% | 86.4% | 96% |
| C#CCn1cc(C=C2C(=O)NC(=S)NC2=O)c2cc(Cl)ccc21 | -23% (active) | 43.9% | 13.2% | 3.31% (active) | 8.39% (active) | 40.8% | 1.1% (active) | -46.1% (active) | -26.5% (active) | 89.1% | 67.2% | -34.9% (active) | -73.4% (active) | 16.1% | -25.2% (active) | 9.84% (active) | -1.83% (active) | – | 5.59% (active) |
| C=C1C(=O)O[C@H]2[C@H]1CC/C(COC(=O)NCCc1c[nH]c3ccc(Cl)cc13)=C\CC[C@@]1(C)O[C@@H]21 | -66.6% (active) | -54.6% (active) | 32.4% | – | 1.04% (active) | -15.2% (active) | -51.7% (active) | -82.4% (active) | -71.9% (active) | -3.3% (active) | -85.8% (active) | -70.1% (active) | -99.7% (active) | -97.2% (active) | -100% (active) | -100% (active) | – | -18.3% (active) | -6.88% (active) |
| O=C(Nc1nc2ccc(S(=O)(=O)Nc3ccc(C4(C(F)(F)F)CC4)cc3)cc2[nH]1)c1cnccn1 | 29.5% | -27.1% (active) | 40.3% | 38% | 27.7% | 26.1% | 40% | 38.3% | 57.2% | 56.3% | 65.3% | 44.9% | 40.3% | 65.9% | 43.5% | 28.6% | – | 19.9% | 38.7% |
| CCCCCCCCCCCCCCCCCCOc1ccccc1N | 85.6% | 82.8% | 87.1% | 50.3% | 21.3% | 98.2% | 88.5% | 38.6% | 96.9% | 86.3% | 85.3% | 27.8% | -37% (active) | 103% | 97.8% | 67.8% | 61.8% | 11% | 22.9% |
| CN1CCN(Cc2ccc(NC(=O)c3cncc(C#Cc4cnccc4C(F)(F)F)c3)cc2C(F)(F)F)CC1 | 70.2% | 89% | 103% | 78.4% | 80.4% | 75.1% | 89.9% | 20.9% | 56.6% | 73.4% | 87.6% | 75.7% | 67.2% | 109% | 75.8% | 93.8% | 78.4% | 82.9% | 45.7% |
